Assay outcomes (PubChem BioAssay)
IL-1B inflam inh – blocks inflammasome-driven IL-1 beta release | THP-1 LPS/ATP IL-1B secretion, AlphaLISA, 16 h; hits give low values | activity change, % at 57.5 µM | 360,000 tested, 4.7% active; in the data active = activity change below about -50%; inconclusive = mostly about -30% to -49%; also: % is scaled to controls: 0 for no effect and ±100 for the full control effect
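Secreted IL-1B measured by AlphaLISA bead assay after 16 h compound exposure of THP-1 cells; compounds (final up to 57.5 uM) added 1 h before LPS (250 ng/mL) and ATP (1.25 mM) stimulation; lower signal means less secretion.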
TGFb inhibitor – inhibitors of TGF-b signaling. HepG2 CAGA-GFP TGF-b/SMAD3 reporter, GFP fluorescence, 18 h; TGF-beta stimulated, 500 pg/mL final. Potency, µM (top dose mostly 46.1 µM), without a hit: top-dose activity, negative = inhibition, hits mostly inhibitors. 410,000 tested, 1.2% active; also: potency is read from the fitted curve at half-maximal effect; % is scaled to controls: 0 for no effect and ±100 for the full control effect; nearly all actives have a fitted effect of over 65% in size
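Inhibition of TGF-beta-driven CAGA-GFP reporter expression in HEPG2 cells is measured by cellular GFP fluorescence after 18 h stimulation with 500 pg/mL recombinant TGF-beta in 1% FBS medium at 37 degrees C.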
DT40 TDP1 no CPT – qHTS for Inhibitors of human tyrosyl-DNA phosphodiesterase 1 (TDP1): qHTS in cells in absence of CPT; DT40 Tdp1-/- hTDP1 cells, no CPT, ATP luminescence, 48 h; Potency, µM (series often up to 46.2 µM), inactives show at the highest dose activity change, negative = growth inhibition, actives largely listed as inhibitors; 420,000 tested, 15% active; AID 686978, 2013; also: potency is read from the fitted curve at half-maximal effect; % is scaled to controls: 0 for no effect and ±100 for the full control effect; nearly all actives have a fitted effect of over 55% in size
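Growth of hTDP1-complemented DT40 Tdp1-knockout cells is measured by ATP luminescence after at least 48 hr compound exposure at 37 °C, with DMSO substituting for the 20 nM CPT used in the parallel screen.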
DT40 TDP1 CPT – DT40-hTDP1 cell growth loss with CPT | chicken DT40 Tdp1-/-;hTDP1 cells + 20 nM CPT, ATP luminescence, 48 h | Potency, µM (highest dose often 46.2 µM), for inactives: at the top dose activity change, negative = growth inhibition, usual class: inhibitors | 420,000 tested, 12% active | AID 686979; also: potency is read from the fitted curve at half-maximal effect; % is scaled to controls: 0 for no effect and ±100 for the full control effect; nearly all actives have a fitted effect of over 55% in size
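Cell growth measured by CellTiter-Glo luminescence after a minimum 48 h, 37 C compound exposure with 20 nM CPT in Tdp1-knockout DT40 cells stably expressing hTDP1, seeded 400/well; qHTS titration format.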
HepG2 viability – counter-screen for TGF-b inhibitors: cytotoxicity in HepG2 cells | HepG2 CAGA-GFP viability, ATP luminescence, 18 h | Potency, µM (highest dose often 46.1 µM), without a hit: top-dose activity change, negative = cytotoxicity, usual class: cytotoxic | 410,000 tested, 0.76% active; also: potency is read from the fitted curve at half-maximal effect
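CellTiter-Glo luminescence gave cytotoxicity after 18 hours at 37 degrees C. The cells were HepG2 CAGA-GFP in 1% FBS DMEM, stimulated with 500 pg/mL TGF-beta after compound addition. %Activity was normalised to no-cell wells (complete cell-killing) and DMSO (no toxicity), and curves were fitted and classified.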
S-ASM inh – inhibitors of human secretory acid sphingomyelinase; placental ASM, HMU-PC fluorogenic substrate, 60 min; Potency, µM (top dose mostly 57.5 µM), inactives show at the highest dose activity change, negative = inhibition, usual class: inhibitors; P17405; 340,000 tested, 0.006% active; AID 504937; also: potency is read from the fitted curve at half-maximal effect
Target sequence (P17405 47-631 limits assumed): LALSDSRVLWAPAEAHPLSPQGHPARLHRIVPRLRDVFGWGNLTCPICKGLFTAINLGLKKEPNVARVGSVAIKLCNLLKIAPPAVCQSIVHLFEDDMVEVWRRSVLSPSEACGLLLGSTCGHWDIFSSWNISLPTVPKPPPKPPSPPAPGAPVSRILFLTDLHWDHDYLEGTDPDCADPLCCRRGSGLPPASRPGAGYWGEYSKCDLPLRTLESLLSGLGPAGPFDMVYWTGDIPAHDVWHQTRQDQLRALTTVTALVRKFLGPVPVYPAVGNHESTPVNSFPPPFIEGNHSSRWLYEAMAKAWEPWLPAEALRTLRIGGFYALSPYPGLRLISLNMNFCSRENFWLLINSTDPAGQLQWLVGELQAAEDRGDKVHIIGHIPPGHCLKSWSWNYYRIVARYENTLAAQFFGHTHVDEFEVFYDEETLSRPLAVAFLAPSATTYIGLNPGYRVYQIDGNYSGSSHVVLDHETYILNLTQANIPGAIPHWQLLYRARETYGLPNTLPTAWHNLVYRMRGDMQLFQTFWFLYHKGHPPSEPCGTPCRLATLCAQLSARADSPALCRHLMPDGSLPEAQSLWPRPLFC
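Steps: dispense placental human ASM, pin compound, wait 10 min at room temperature, add HMU-PC0 substrate at 9 uM final, incubate 60 min at 37 °C, add stop solution raising pH to 10, read fluorescence.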
* marks the source's active call; other numbers are inactive results; i = inactive; ? = inconclusive; · = no result given; ! = repeats disagree; [ ] = dose if it differs, or a comment. This is a sample that favours compounds with a hit; in the whole collection about 19% have one here. Unless noted, calls follow the shape of the dose curve; as a rule, active = well fitted curve in the direction sought with a large enough effect; inconclusive = small, poorly fitted or top-dose-only effect, or another doubt; inactive = no such curve, though single readings can be large; an effect the other way counts as inactive or inconclusive.

SMILES	IL-1B inflam inh	TGFb inhibitor	DT40 TDP1 no CPT	DT40 TDP1 CPT	HepG2 viability	S-ASM inh
CC(OC(=O)c1cn(C)c2ccccc12)C(=O)N(C)c1ccccc1 (stereo unspecified)	-26.1	12.4%	?	-2.8%	0.0%	2.1%
CCCC(=O)NC(Oc1ccc(Cl)cc1Cl)C(Cl)(Cl)Cl (stereo unspecified)	3.0	1.0%	-16.2%	-4.2%	5.8%	-0.8%
CCN(CC)P(=O)(Nc1ccc([N+](=O)[O-])cc1)c1c(C)nn(CCC#N)c1NC(=O)c1ccc(Cl)cc1Cl (stereo unspecified)	-7.4	?	23.1µM*	18.4µM*	-19.7%	-8.8%
CNCC/C=C\c1cccnc1	·	·	-22.2%	-4.9%	·	·
Cc1ccc2c(c1)cc(C(=O)Nc1ccccc1C)n2C	·	·	1.16µM*	?	-3.5%	·
CC(=O)c1cn(CC(=O)NCCc2c[nH]c3ccccc23)c2ccccc12	49.6	-26.4%	23.1µM*	16.4µM*	-19.7%	-0.5%
CCn1c(CN2CCN(C)CC2)nc2ccccc21	·	-5.1%	-1.6%	-2.3%	-36.1%	·
CCOC(=O)C1(c2ccccc2)CCCN(C)CC1 (stereo unspecified)	·	·	-6.3%	-25.3%	·	·
Cc1cc(C)cc(N2C(=O)NC(=O)/C(=C\c3cccn3-c3ccccc3)C2=O)c1	-98.5*	?	?	?	-5.0%	0.7%
Cc1ccccc1NC(=S)NC(NC(=O)CF)C(Cl)(Cl)Cl (stereo unspecified)	4.6	-25.6%	-14.4%	15.6%	-8.9%	-0.1%
S=C=Nc1cccc(C2(N3CCCCC3)CCCCC2)c1	-53.8*	13.9%	16.4µM*	20.6µM*	-48.1%	-3.8%
CN(C)c1ccc([P+](=O)c2ccc(N(C)C)cc2)cc1	-21.0	8.1%	20.6µM*	?	-2.0%	0.0%
COc1cccc(N2CCN(C(=O)Cn3c(=O)oc4ccccc43)CC2)c1	23.9	-2.3%	-4.1%	3.9%	-23.9%	0.2%
CC=C(C)C1(CCC)C(=O)NC(=S)NC1=O	16.5	0.7%	-2.3%	13.5%	13.4%	1.4%
CC(=O)OC1CC2C(C)(C)C(O)C=C[C@@]2(C)C2CC[C@]3(C)C(=CC(=O)OC3c3ccoc3)[C@]12C (stereo partly specified)	·	·	-27.4%	-2.7%	·	·
CN(C)[C@@H]1C(=O)C(C(N)=O)=C(O)[C@@]2(O)C(=O)C3=C(O)c4c(O)cccc4[C@@](C)(O)C3C[C@@H]12 (stereo partly specified)	-9.4	1.0%	8.2µM*	18.4µM*	-25.1%	5.3%
Cc1cccc(N(C)S(=O)(=O)c2cc(-c3cnc(C4CC4)o3)ccc2C)c1	·	?	23.1µM*	16.4µM*	-31.5%	·
CCCCCn1c(=O)c(C(=O)Nc2ncccc2C)c(O)c2ccccc21	4.4	16.4%	?	?	-7.4%	-14.9%
Cc1cccc(N2CCN(C(=O)c3ccc(CNc4c(N5CCC(C)CC5)c(=O)c4=O)cc3)CC2)c1C	0.0	-27.0%	16.4µM*	?	-7.6%	-7.7%
COc1ccc(CN(CCc2c[nH]c3ccccc23)Cc2ccc(OC)cc2)cc1	-15.2	?	14.6µM*	16.4µM*	-80.1%	-8.7%
Nc1c(C(=O)NCc2ccco2)c2nc3ccccc3nc2n1Cc1ccccc1	?	11.2µM*	25.9µM*	16.4µM*	-53.4%	i
Cc1oc2ccc(OC(=O)N3CCOCC3)cc2c1C(=O)OC(C)C	0.6	20.1%	25.9µM*	?	-17.5%	-1.1%
COc1ccc2c3c1OC1C(=O)CC[C@@]4(O)[C@@H](C2)N(CC2CC2)CC[C@]314 (stereo partly specified)	-16.7	-5.4%	-19.1%	5.5%	-0.9%	3.0%
COC(=O)C1=C(c2ccc(Cl)c(C(F)(F)F)c2)C[C@@H]2CC[C@H]1N2C(=O)NCCCOC(C)C	-12.6	-17.9%	13µM*	25.9µM*	-11.4%	-4.3%
O=C(O)[C@@H]1C[C@H]2C[C@@H](CP(=O)(O)O)CC[C@H]2CN1	·	-14.5%	-11.7%	11.7%	-14.9%	·
